# PubChem BioAssay AID540357 (National Center for Advancing Translational Sciences (NCATS), 2011)
# The source made the active and inactive calls.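 The calls were made as follows: active = compounds whose fitted potency in the phosphatase confirmation test is under 20 µM; inconclusive = potency fitted but weaker than 20 µM; inactive = no potency could be fitted.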
# Target: Protein phosphatase EYA2 (Homo sapiens) (UniProt O00167)
# Assay: Inhibitors of Eya2ED: Hit Confirmation in Malachite Green Secondary Assay
# Details: phosphopeptide, malachite green absorbance
# From the text: The Eya proteins (Eya1-4) were originally identified as essential co-activators of the Six1 transcription factor. […] Knockdown of Six1 decreases cancer cell proliferation and metastases in several different cancer models. […] A fluorescence-based HTS assay has been perfomed against the Molecular Libraries Small Molecule Repository (MLSMR) and has the AID 488837 in this database. In order to confirm the hits obtained from the primary screen several follow-up screens have been/will be carried out. This secondary screen uses a different substrate and a different detection method and will help eliminate false positives obtained from the primary screen. More specifically, this assay measures phosphatase activity by measuring inorganic phosphate, the product of the hydrolysis of the phosphate group on the protein substrate. The inorganic phosphate is detected with malachite green, which in strongly acid conditions, produces a complex which is green and is detected by absorbance. NIH Chemical Genomics Center [NCGC] NIH Molecular Libraries Probe Centers Network [MLPCN] MLPCN Grant: DA030559-01 Assay Submitter (PI): Rui Zhao, University of Colorado, Denver
# Phospatase assay (25ul) was carried out in transparent, 96-well, half-area microplates. […] After 20 minute incubation at room temperature, the absorbance was read at 620nm using a Spectramax PLUS 384 plate reader by Molecular Devices. […]
# Chain of Protein phosphatase EYA2 (Homo sapiens) (O00167 whole entry, looked up): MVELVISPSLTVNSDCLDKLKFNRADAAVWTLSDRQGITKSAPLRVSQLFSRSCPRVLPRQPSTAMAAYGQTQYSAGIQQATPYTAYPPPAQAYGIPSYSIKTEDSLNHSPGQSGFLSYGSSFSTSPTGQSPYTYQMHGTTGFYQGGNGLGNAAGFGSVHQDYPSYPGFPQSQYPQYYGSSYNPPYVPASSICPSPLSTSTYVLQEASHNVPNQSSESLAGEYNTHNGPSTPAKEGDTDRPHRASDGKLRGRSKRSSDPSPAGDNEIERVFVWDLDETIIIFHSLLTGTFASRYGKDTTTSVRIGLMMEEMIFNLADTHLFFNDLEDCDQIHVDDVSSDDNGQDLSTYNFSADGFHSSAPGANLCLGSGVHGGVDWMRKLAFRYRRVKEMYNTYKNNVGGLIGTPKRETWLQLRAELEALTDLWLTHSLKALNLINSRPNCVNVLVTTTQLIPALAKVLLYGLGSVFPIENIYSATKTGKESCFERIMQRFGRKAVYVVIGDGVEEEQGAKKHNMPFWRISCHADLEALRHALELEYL
row,SMILES,Potency
1,CCNC(=S)NNC(=O)c1csc2ccccc12,16.8 µM (active)
